Consider six compounds from PubChem BioAssay (Tox21).

Inconclusive results are not listed. The source made the active and inactive calls. Unless noted, calls follow the shape of the full dose curve.

Test [1] is described as follows: Nuclear factor erythroid 2-related factor 2/antioxidant responsive element (Nrf2/ARE) small molecule agonists: qHTS cell viability counter screen in human keratinocytes (AID 1919968; active = well fitted curve in the direction sought with a large enough effect in the repeat runs; an effect the other way counts as inactive or inconclusive; also: nearly all actives have a fitted effect of over 55% in size). The method in brief: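 Cells of the KeratinoSens line were plated at 1,500 per well and left for 5 h before compound transfer from DMSO stocks. After a 23 h incubation (37 C, 5% CO2), CellTiter-Fluor was added. Signal was taken as fluorescence intensity 1 h later.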

The target of test [2] is Gonadotropin-releasing hormone receptor (Homo sapiens) (UniProt P30968). Nature of the test: Human gonadotropin-releasing hormone receptor (GnRHR) small molecule agonists, calcium flux assay in GnRHR-HEK293 cells (AID 1920063). Also: nearly all actives have a fitted effect of over 35% in size. The essentials:
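Compounds dissolved in DMSO are pin-transferred onto dye-loaded GnRHR-HEK293 cells, which were seeded 18 h before at 37 C/5% CO2. Calcium signal is read as fluorescence intensity at 1 s intervals for 3 min.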

Test [3] has as its target KiSS-1 receptor (Homo sapiens) (UniProt Q969F8). Nature of the test: Human kisspeptin (KISS1R) small molecule agonists, calcium flux assay in KISS1R-HEK293 cells (AID 1920064; active = well fitted curve in the direction sought with a large enough effect in the repeat runs; an effect the other way counts as inactive or inconclusive). The method in brief:
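Cell line: HEK293, stable human KISS1R. Dye loading 1 h at 37 C after 18 h culture. Read: kinetic fluorescence, 480/540 nm, 3 min at 1 s intervals.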

Test [4] can be described thus: G protein-coupled receptor (GPCR) small molecule agonists, calcium flux assay: HEK293 wild type cell line counter screen (AID 1920065). The method in brief: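 Tox21 10K compounds, 15 concentrations each in triplicate, pin-transferred in DMSO onto dye-loaded cells; kinetic read at 480/540 nm for 3 min, 1 s intervals.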
The nature of test [5]: p53 small molecule agonists, cell-based qHTS assay with human liver microsomes (AID 1963577).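 Also: p53 response element beta-lactamase reporter cells with liver microsomes plus NADPH.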 The method in brief:
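Steps: plate p53RE-bla cells, incubate 5 h at 37 C; add compound in DMSO; add microsomes (0.5 mg/mL final) and NADPH (0.5 mg/mL final); incubate 16 h at 37 C; add LiveBLAzer, 2 h RT; read fluorescence.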

A short description of test [6]: p53 small molecule agonists, cell-based qHTS assay with rat liver microsomes (AID 1963578). The method in brief: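 Metabolic activation is supplied by rat liver microsomes with NADPH (each 0.5 mg/mL final). p53RE-bla cells incubate with compound 16 h at 37 C; reporter activity is measured by LiveBLAzer fluorescence.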
A short description of test [7]: p53 small molecule agonists, cell-based qHTS assay with human liver microsomes: qHTS cell viability counter screen (AID 1963579). Also: nearly all actives have a fitted effect of over 45% in size. The method in brief:
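After the 460/530 nm beta-lactamase read, CellTiter-Glo was added to the same wells and luminescence measured after 30 min at room temperature, giving viability of p53RE-bla cells treated 16 h with compounds plus microsomes and NADPH.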

Test [8] in a line: p53 small molecule agonists, cell-based qHTS assay with rat liver microsomes: qHTS cell viability counter screen (AID 1963580). Also: nearly all actives have a fitted effect of over 45% in size. The essentials:
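Cytotoxicity counter screen: intracellular ATP read by CellTiter-Glo luminescence in the p53 reporter wells. HCT-116 p53RE-bla cells were treated for 16 h at 37 C alongside rat liver microsomes and NADPH, each 0.5 mg/mL final.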

Test [9] can be described thus: p53 small molecule agonists, cell-based qHTS assay: qHTS cell viability counter screen (AID 1963581). Also: nearly all actives have a fitted effect of over 45% in size. The essentials: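 ATP content measured by luminescence in HCT-116 p53RE-bla cells treated 16 h at 37 C, same wells as the reporter screen.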
Test [10] in a line: p53 small molecule agonists, cell-based qHTS assay (AID 1963582; active = well fitted activation curve with a large enough effect in the signal ratio in the repeat runs, not every such curve was filed as active; the % refers to the signal ratio). The method in brief:
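16 h compound exposure (37 C) of p53 response element–bla cells, preceded by 5 h recovery at 37 C/5% CO2; read-out via LiveBLAzer B/G FRET substrate, 2 h RT, fluorescence intensity.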

Test [11] concerns the target 5-hydroxytryptamine receptor 2A (Homo sapiens) (UniProt P28223). Nature of the test: 5-hydroxytryptamine receptor 2A (HTR2A) small molecule antagonists, cell-based qHTS assay (AID 1963586). Also: nearly all actives have a fitted effect of over 45% in size. The essentials:
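CHO cells stably expressing human HTR2A were plated for 18 h at 37 C, then loaded with calcium dye for 1 h. Compounds were preincubated 5 min at room temperature before DOI (4 nM solution) was added. Kinetic fluorescence was read for 3 min.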

Test [12] has the same target. Description: 5-hydroxytryptamine receptor 2A (HTR2A) small molecule agonists, cell-based qHTS assay (AID 1963587). Also: nearly all actives have a fitted effect of over 30% in size. Also: potency is read from the fitted curve at half-maximal effect. The essentials:
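Kinetic calcium-flux fluorescence (2 min, 1 sec intervals) after compound addition in agonist mode. HTR2A-CHO cells were cultured 18 h, then dye-loaded 1 h at 37 C.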

Test [13] deals with Muscarinic acetylcholine receptor M1 (Homo sapiens) (UniProt P11229). Nature of the test: Cholinergic receptor muscarinic 1 (CHRM1) small molecule antagonists, cell-based qHTS assay (AID 1963588). Also: nearly all actives have a fitted effect of over 40% in size. The essentials: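 Compounds were tested at 15 concentrations in three independent runs. Dye-loaded CHRM1-CHO cells were exposed 5 min at room temperature before stimulation by acetylcholine added at 50nM. Intracellular calcium was read kinetically on FDSS for 3 min.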
Chain of Muscarinic acetylcholine receptor M1 (Homo sapiens) (P11229 whole entry, looked up): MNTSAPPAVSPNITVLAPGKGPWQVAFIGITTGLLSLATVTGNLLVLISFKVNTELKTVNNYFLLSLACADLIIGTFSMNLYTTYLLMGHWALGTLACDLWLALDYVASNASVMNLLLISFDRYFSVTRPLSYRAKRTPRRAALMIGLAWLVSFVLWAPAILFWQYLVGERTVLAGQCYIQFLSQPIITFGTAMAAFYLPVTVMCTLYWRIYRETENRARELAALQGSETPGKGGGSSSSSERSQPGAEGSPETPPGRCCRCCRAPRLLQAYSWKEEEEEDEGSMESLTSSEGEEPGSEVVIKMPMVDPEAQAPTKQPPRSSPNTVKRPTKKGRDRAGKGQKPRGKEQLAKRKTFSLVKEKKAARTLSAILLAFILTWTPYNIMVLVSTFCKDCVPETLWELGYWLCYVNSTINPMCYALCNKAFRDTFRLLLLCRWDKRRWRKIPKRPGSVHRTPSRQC

Test [14] shares this target. Nature of the test: Cholinergic receptor muscarinic 1 (CHRM1) small molecule agonists, cell-based qHTS assay (AID 1963589). Also: nearly all actives have a fitted effect of over 35% in size. The method in brief:
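Homogeneous fluorescence calcium flux, agonist mode. Human M1-expressing CHO cells; compound dosed at 15 concentrations, three independent runs; signal sampled every 1 sec.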

Test [15] in a line: cAMP Responsive Elements (CRE) small molecule agonists, cell-based qHTS assay (AID 1963590). The method in brief:
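HEK 293T cells stably bearing CRE-bla were plated at 2,000 cells per well and rested 18 h. Compounds, positive controls or DMSO were added for 3 h at 37 C. LiveBLAzer B/G substrate was then loaded for 2 h at room temperature.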

In test [16] the target is Beta-2 adrenergic receptor (Homo sapiens) (UniProt P07550). Description: Adrenergic beta2 receptor (ADRB2) small molecule antagonists, cell-based qHTS assay (AID 1963592). Also: series mostly up to about 92 µM; nearly all actives have a fitted effect of over 50% in size. The essentials: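 Assay format: CHO-ADRB2 cells, 18-20hr seeding at 37C/5% CO2, then compound plus 1nM isoproterenol agonist mix for 0.5hr RT. Homogeneous time-resolved fluorescence cAMP detection after 1hr, expressed as 665/615 nm ratio.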
Chain of Beta-2 adrenergic receptor (Homo sapiens) (P07550 whole entry, looked up): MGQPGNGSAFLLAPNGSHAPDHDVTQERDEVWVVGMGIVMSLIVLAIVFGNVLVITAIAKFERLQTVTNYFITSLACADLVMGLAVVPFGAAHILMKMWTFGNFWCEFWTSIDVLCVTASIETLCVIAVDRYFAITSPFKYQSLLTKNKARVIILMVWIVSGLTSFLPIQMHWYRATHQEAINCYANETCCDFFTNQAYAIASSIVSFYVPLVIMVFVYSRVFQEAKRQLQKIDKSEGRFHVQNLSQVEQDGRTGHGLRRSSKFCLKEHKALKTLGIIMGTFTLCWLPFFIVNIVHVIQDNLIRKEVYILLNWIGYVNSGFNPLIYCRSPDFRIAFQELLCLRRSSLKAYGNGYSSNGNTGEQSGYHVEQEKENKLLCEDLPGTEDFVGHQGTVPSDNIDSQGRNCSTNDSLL

Test [17] has as its target D(2) dopamine receptor (Homo sapiens) (UniProt P14416). Nature of the test: Dopamine D2 receptor (DRD2) small molecule agonists, cell-based qHTS assay (AID 1963594). Also: nearly all actives have a fitted effect of over 35% in size. The method in brief:
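cAMP accumulation in DRD2-HEK293 cells measured by HTRF after 1 h detection; compounds added 10 min before NKH477 (200nM […]) forskolin-analogue stimulation, 30 min at room temperature, with Ro20-1724 present at 0.1 mM final.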

Test [18] has the same target. Description: Dopamine D2 receptor (DRD2) small molecule antagonists, cell-based qHTS assay (AID 1963595; active = well fitted inhibition curve with a large enough effect in the signal ratio in the repeat runs, with a control signal flat; the % refers to the signal ratio). The essentials:
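Cells were plated and grown for 24 h at 37 °C. Ro20-1724 (0.1 mM final) went in first, then compound for 10 min. NKH477 (200 nM) with quinpirole (12 nM) followed for 30 min at RT, then HTRF detection reagents for 1 h.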

Test [19] is described as follows: cAMP Responsive Elements (CRE) small molecule antagonists, cell-based qHTS assay (AID 1963591; active = well fitted inhibition curve with a large enough effect in the signal ratio in the repeat runs, not every such curve was filed as active; the % refers to the signal ratio). The method in brief:
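First, CRE-bla HEK293T cells settled 18 h at 37 C. Next, compound and 0.25 uM final NKH477 were applied for 3 h. Last, LiveBLAzer B/G substrate was loaded for 2 h at room temperature.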

Chain of KiSS-1 receptor (Homo sapiens) (Q969F8 whole entry, looked up): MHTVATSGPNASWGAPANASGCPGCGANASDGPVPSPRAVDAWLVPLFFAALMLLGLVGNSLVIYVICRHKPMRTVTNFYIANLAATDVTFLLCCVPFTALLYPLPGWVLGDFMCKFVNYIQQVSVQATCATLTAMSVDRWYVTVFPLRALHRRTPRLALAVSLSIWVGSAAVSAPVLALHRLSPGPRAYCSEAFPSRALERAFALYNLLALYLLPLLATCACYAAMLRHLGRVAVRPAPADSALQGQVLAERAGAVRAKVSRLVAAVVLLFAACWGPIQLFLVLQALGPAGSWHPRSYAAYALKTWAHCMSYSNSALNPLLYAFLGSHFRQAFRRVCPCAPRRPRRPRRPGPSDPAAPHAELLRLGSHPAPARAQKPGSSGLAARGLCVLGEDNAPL
Chain of Gonadotropin-releasing hormone receptor (Homo sapiens) (P30968 whole entry, looked up): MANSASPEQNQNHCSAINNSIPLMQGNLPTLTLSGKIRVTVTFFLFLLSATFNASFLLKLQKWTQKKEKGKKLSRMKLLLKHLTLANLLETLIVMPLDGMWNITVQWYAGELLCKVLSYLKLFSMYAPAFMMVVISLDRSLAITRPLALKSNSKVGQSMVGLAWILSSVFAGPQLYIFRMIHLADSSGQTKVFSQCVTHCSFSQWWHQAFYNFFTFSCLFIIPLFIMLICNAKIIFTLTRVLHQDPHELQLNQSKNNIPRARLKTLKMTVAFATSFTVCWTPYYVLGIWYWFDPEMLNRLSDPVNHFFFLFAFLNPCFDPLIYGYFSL
Chain of D(2) dopamine receptor (Homo sapiens) (P14416 whole entry, looked up): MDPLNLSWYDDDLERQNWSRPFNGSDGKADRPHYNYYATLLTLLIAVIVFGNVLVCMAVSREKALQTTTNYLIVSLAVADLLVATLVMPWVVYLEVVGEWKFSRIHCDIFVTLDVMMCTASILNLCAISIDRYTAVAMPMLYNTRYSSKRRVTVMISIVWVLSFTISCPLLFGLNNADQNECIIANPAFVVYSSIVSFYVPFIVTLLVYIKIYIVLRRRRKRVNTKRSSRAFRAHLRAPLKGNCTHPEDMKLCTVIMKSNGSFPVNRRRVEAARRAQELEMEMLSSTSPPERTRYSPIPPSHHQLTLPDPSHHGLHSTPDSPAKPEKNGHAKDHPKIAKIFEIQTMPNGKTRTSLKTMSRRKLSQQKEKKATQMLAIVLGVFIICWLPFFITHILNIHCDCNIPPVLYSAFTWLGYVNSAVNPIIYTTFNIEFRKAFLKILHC
Chain of 5-hydroxytryptamine receptor 2A (Homo sapiens) (P28223 whole entry, looked up): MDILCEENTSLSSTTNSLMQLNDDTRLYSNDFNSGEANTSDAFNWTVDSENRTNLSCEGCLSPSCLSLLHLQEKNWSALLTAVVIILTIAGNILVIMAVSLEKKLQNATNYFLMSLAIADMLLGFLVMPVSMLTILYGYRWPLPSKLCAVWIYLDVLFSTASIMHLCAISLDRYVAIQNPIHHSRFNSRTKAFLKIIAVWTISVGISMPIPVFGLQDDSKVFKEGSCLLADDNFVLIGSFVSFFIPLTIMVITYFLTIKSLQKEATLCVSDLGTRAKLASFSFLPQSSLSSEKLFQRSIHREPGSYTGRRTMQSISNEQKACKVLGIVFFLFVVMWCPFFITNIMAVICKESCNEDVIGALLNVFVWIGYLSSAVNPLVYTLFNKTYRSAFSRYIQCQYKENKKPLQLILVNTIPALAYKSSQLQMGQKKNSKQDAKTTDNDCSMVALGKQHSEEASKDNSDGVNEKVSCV

In the case of `BrCCCCBr`, the Potency entry in [1], in test [2], in test [3], in test [4], in test [5] and in test [6] was “inactive” in each case. Also, the Potency result in test [7], in [8], in [9], in [10], in test [11] and in [12] was “inactive” throughout. Moreover, the Potency entry in test [13], in test [14], in test [15], in [16], in test [17] and in [18] was “inactive” in each case.
On to `NC(=O)CI`, for which the Potency result in test [1], in test [2], in test [3], in test [4], in test [5] and in [6] was “inactive” in each case. Besides, the Potency entry in test [7], in test [8], in test [9], in test [10], in test [11] and in [12] was “inactive” throughout. Further, the Potency result in test [13], in test [14], in test [16], in [17] and in test [18] was “inactive” throughout.
As for `BrCC(Br)(Br)Br`, the Potency entry in test [1], in test [2], in [3], in test [4], in test [5] and in [6] was “inactive” in each case. Also, the Potency result in test [7], in test [8], in test [9], in [10], in [11] and in test [13] was “inactive” in each case. The Potency result in test [14], in test [15], in test [19], in test [16], in test [17] and in test [18] was “inactive” in each case.
Consider `CC(Cl)CN(C)C` (stereo unspecified), for which the Potency entry in test [1], in test [2], in test [3], in test [4], in test [5] and in test [6] was “inactive” throughout. For the same compound, the Potency result in test [7], in [8], in test [9], in test [10], in test [11] and in [12] was “inactive” in each case. Also, the Potency entry in test [13], in test [14], in test [15], in [19], in test [17] and in [18] was “inactive” each time.
As to `Cn1sc(Cl)cc1=O`, the Potency entry in test [1], in test [2], in [3], in test [4], in test [5] and in test [6] was “inactive” throughout. Moreover, the Potency result in test [7], in [8], in test [9], in test [10], in test [11] and in test [13] was “inactive” in each case. In addition, the Potency entry in test [14], in test [15], in [19], in test [16] and in [18] was “inactive” each time. Moreover, the Potency in test [12] was 54.9 µM (active).
For `S=C=Nc1ccccc1`, the Potency entry in test [1], in [2], in test [3], in test [4], in [5] and in test [6] was “inactive” each time. For the same compound, the Potency entry in test [7], in test [8], in test [9], in [10], in test [11] and in test [13] was “inactive” in each case. Moreover, the Potency result in test [14], in test [15], in test [16], in [17] and in [18] was “inactive” throughout.
